Experimental data published in publication PMC4336329 (PLoS ONE, 2015).
Among all 310,000 compounds or so, about 14,000 (4.5%) showed an effect of 50% or more. The effect is printed as a negative number. Many of the other results were omitted from the sample, so strong results are more common in it than they were.

molecular target: human ether-à-go-go-related gene (hERG) potassium channel (human, UniProt Q12809); assay: primary screen, population patch clamp on CHO cells stably expressing hERG; higher = less effect of the substance
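Also: peak tail current of the secondary pulse compared with the same well before compound.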

Sequence of human ether-à-go-go-related gene (hERG) potassium channel (Q12809 whole entry, looked up): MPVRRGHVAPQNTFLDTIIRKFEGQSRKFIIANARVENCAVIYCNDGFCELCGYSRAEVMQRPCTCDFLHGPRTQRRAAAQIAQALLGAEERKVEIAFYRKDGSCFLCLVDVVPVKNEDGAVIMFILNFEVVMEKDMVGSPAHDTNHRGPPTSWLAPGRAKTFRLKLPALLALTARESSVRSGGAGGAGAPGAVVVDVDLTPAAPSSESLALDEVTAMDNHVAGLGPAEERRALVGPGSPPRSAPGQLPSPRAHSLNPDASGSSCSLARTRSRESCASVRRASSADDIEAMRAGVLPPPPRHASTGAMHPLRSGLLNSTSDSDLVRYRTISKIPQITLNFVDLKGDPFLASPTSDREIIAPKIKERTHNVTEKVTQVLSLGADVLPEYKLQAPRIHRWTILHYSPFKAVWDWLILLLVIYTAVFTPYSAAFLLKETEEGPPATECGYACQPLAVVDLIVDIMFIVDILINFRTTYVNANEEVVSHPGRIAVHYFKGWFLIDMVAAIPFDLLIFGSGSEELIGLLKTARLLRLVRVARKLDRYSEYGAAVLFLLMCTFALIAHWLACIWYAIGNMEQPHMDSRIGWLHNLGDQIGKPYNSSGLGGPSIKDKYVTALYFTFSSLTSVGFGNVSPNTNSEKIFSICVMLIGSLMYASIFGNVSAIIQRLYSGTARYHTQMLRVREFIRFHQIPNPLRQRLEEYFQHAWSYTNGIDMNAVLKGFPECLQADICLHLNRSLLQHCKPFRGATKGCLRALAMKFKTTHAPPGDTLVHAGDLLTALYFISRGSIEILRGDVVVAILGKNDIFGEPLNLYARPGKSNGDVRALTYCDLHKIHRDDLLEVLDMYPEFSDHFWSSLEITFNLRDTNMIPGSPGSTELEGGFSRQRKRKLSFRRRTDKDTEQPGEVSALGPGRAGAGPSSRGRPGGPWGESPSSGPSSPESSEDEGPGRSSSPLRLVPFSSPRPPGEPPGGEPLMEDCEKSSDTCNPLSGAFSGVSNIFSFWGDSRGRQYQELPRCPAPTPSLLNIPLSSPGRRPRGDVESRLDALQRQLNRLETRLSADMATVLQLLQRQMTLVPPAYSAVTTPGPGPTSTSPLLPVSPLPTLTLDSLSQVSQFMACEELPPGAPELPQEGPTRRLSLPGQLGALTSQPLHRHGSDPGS

| SMILES | hERG current change (%, negative = inhibition) at 10uM |
| --- | --- |
| Cc1ccccc1NC(=O)CSc1nc(N)c(C#N)c(-c2cccs2)c1C#N | 6% |
| CCOc1ccccc1C(=O)OCC(=O)NCC1CCCCC1 | -7.31% |
| c1ccc(-c2nc(N3CCNCC3)nc3ccccc23)cc1 | -65.2% |
| Cc1ccc2c(c1)N(CCCC(=O)NCCC1=CCCCC1)C(=O)CO2 | -9.81% |
| O=c1cc(N2CCN(c3ccccc3)CC2)[nH]c(=O)n1Cc1ccc(F)cc1 | -25.9% |
| CCC(=NCCCN1CCOCC1)c1c(O)n(-c2ccccc2C)c(=O)[nH]c1=O | 8.28% |
| CSc1cccc(NC(=O)Nc2ccccc2C(N)=O)c1 | 15.3% |
| Cc1nc2nc(C)c(CCC(=O)N3CCN(c4ccccn4)CC3)c(C)n2n1 | -46.1% |
| CC1CCN(CCCCOc2ccc(Br)cc2)CC1 | -69.4% |
| O=C(O)C(=O)O.O=S(=O)(c1ccc(Cl)cc1)N1CCN(Cc2ccncc2)CC1 | -51.5% |
| CCn1cc(CN2CCCC(C(=O)Nc3ccc(-c4nc5ccccc5[nH]4)cc3)C2)c(C)n1 (stereo not shown) | -21% |
| O=C(/C=C/c1ccc(Cl)cc1Cl)N1CCN(c2ccc([N+](=O)[O-])c(N3CCOCC3)c2)CC1 | -34.5% |
| CCN1CCCC1CN(Cc1cc2ccc(C)cc2[nH]c1=O)C(=S)Nc1ccccc1C(=O)OC (stereo not shown) | -85.2% |
| O=C1N=NC2=C1c1c3ccccc3c(O)n1CC2 | 3.49% |
| CCC1CCCCN1CC(=O)Nc1ccc2c(c1)OCCO2 (stereo not shown) | 10.6% |
| CC1CCCN(C(=O)c2ccc(OC3CCN(CCc4ccccc4)CC3)cc2)C1 (stereo not shown) | -58.1% |
| CN(CC(=O)NCc1cccnc1)S(=O)(=O)c1ccc(F)cc1 | 21.3% |
| Cc1ccc(N(C)S(=O)(=O)c2cccc(C(=O)NCC(c3ccco3)N3CCCC3)c2)cc1 (stereo not shown) | -62.5% |
| O=C(/C=C/c1cccs1)N1CCCC1 | 33.1% |
| COCC(=O)Nc1ccc(C)c(Cl)c1 | 14.4% |
| CN(C)S(=O)(=O)c1ccc(Cl)c(NC(=O)COC(=O)CN2C(=O)C3CCCCC3C2=O)c1 (stereo not shown) | 6.74% |
| CC(C)CC(=O)N(c1ccc(F)cc1)C1C=CS(=O)(=O)C1 (stereo not shown) | 14.4% |
| CCN(C(=O)COC(=O)c1[nH]c(C)c(C(C)=O)c1C)C1CCS(=O)(=O)C1 (stereo not shown) | -8.32% |

| SMILES | hERG current change (%, negative = inhibition) at 10uM |
| --- | --- |
| Cc1ccc(CCNC(=O)c2ccc3nc4ccccc4c(=O)n3c2)cc1 | 6.08% |
| CCS(=O)(=O)c1nc(S(=O)(=O)c2ccc(Cl)cc2)c(N2CCCC2)s1 | 10.5% |
| CCCCOc1ccc(C(=O)N2CCNC(=O)C2CC(=O)OC(C)C)cc1 (stereo not shown) | 13.1% |
| Cc1ccc2c(c1)N(CCC(=O)NCCCOC(C)C)C(=O)C(C)O2 (stereo not shown) | -0.496% |
| CCN1CCN(c2cc(C)c3cc(NC(=S)N4CCCCC4)ccc3n2)CC1 | -50.1% |
| CCN(CC)CCNC(=O)c1ccc(NC(=O)c2cn(-c3ccccc3)nc2-c2cccs2)cc1 | -32.7% |
| O=C(N/N=C/c1ccccn1)c1cccc(NC(=O)c2ccccc2Cl)c1 | -4.9% |
| CCC(C)n1c(-c2cc(OC)c(OC)c(OC)c2)nc2nc3ccccc3nc21 (stereo not shown) | -50.9% |
| O=C(C#Cc1ccccc1)Nc1ccc(F)cc1 | 10.1% |
| C=CCn1c(SCC(=O)O)nnc1-c1cccs1 | 0.617% |
| COC(=O)c1cccc(Nc2cc(C)nc(-c3ccccc3O)n2)c1 | 10.2% |
| Fc1cccc(Cl)c1-c1nnc2ccc(C(F)(F)F)cn12 | 10.9% |
| Cc1ccc(CNCC(O)(c2ccccc2)c2ccccc2)cc1 | -33% |
| CN(C)S(=O)(=O)c1cccc(NC(=O)Cn2cnc3ccccc3c2=O)c1 | 8.28% |
| COc1ccc(Cc2nnc(N)s2)cc1 | 15.3% |
| CCOc1ccc(NC(=O)c2ccc3[nH]c(=O)c(=O)[nH]c3c2)cc1 | 16.8% |
| Cc1cc(=O)[nH]c(N/N=C/C(C)c2ccccc2)n1 (stereo not shown) | 7.54% |
| CSCCC(NC(=O)COc1ccccc1)C(=O)N1CC(C)CC(C)C1 (stereo not shown) | -41.4% |
| Cc1cccc(CSC2=NCCN2S(=O)(=O)c2ccc(F)cc2)c1 | -0.802% |
| O=C(C1CCC(=O)N1Cc1ccccc1Cl)N1CCC2(CC1)OCCO2 (stereo not shown) | -29.7% |
| CC1CCCN1CC#CC(O)(c1ccccc1)c1ccccc1.Cl (stereo not shown) | -60.7% |
| N#Cc1cc2c(=O)n3ccccc3nc2n(Cc2cccnc2)c1=O | -21% |
| O=C(CNC(=O)c1cccc(Br)c1)N/N=C/c1cccnc1 | -14% |

| SMILES | hERG current change (%, negative = inhibition) at 10uM |
| --- | --- |
| O=C(C[n+]1cnn(CC(=O)c2ccc(Cl)cc2Cl)c1)c1ccc([N+](=O)[O-])cc1.[Br-] | -73.3% |
| COC(=O)c1ccc(/C=N/N2CCN(Cc3ccccc3Cl)CC2)cc1 | 5.88% |
| COc1ccc2nc(C)cc(Nc3ccc(N4CCN(C)CC4)cc3)c2c1 | -1.75% |
| COc1ccc(C(=O)Nc2cccc(S(C)(=O)=O)c2)cc1OC | 6.89% |
| CNC(=O)c1ccccc1S(=O)c1ccccc1C#N (stereo not shown) | 2.49% |
| Cc1ccsc1C(=O)C1CCCN(Cc2cn(C)nc2-c2ccccc2)C1 (stereo not shown) | -32.1% |
| CC(C)NC(=O)COC(=O)CNC(=O)c1cc(Cl)cc([N+](=O)[O-])c1 | -0.0659% |
| COc1cccc(-c2ccc(NC(=O)C3CCCN(Cc4cnn(C)c4C)C3)cc2)c1 (stereo not shown) | 0.939% |
| C/C=C/c1ccc(OCCOCCOc2cccc3cccnc23)c(OC)c1 | -50.5% |
| Cc1cc(C(=O)Nc2ccc(Nc3ccccc3)cc2)ccc1[N+](=O)[O-] | 17.3% |
| Cl.O=C(c1ccc(F)cc1)C(CCCCCC(CN1CCOCC1)C(=O)c1ccc(F)cc1)CN1CCOCC1 (stereo not shown) | -86.8% |
| CCCCOCCCNC(=O)N[C@H](C(=O)OC)C(C)C | 10.7% |
| COc1ccc2c(N)c(C(=O)NN)[nH]c2c1 | 2.16% |
| Fc1ccc(CNCc2cccc(Br)c2)cc1 | 13.9% |
| O=S(=O)(c1ccc(Br)s1)N1CCN(c2ncccn2)CC1 | -3.42% |
| CS(=O)(=O)c1ccc(Cl)c(NC(=O)c2cc(S(=O)(=O)N3CCOCC3)ccc2N2CCCC2)c1 | -81.3% |
| COc1cc(/C=N/NC(=O)c2ccncc2)ccc1OC(=O)c1ccccc1Cl | -50.8% |
| CCN(CC)CCNc1nc(-c2ccc(OC(F)F)cc2)c(C)s1 | -77.8% |
| CCN(CC)S(=O)(=O)c1ccc(C)c(NC(=S)NNC(=O)C2CC2)c1 | 11.1% |
| Cc1sc2nc(SCC(=O)NCc3ccco3)n(-c3ccccc3)c(=O)c2c1C | 8.63% |
| Cc1c(C(=O)Nc2nnc(C3CC3)s2)oc2c(Cl)cccc12 | 8.02% |
| CSc1ccc(CN(C)Cc2nc3cc(C(F)(F)F)ccc3c(=O)[nH]2)cc1 | 12.9% |
| Cc1cc(C)c2c(CN3CCN(Cc4ccc5c(c4)OCO5)CC3)cc(=O)oc2c1 | -75.4% |

| SMILES | hERG current change (%, negative = inhibition) at 10uM |
| --- | --- |
| Cc1ccc(CNc2nc3ccccc3n3nnnc23)cc1 | 10.6% |
| Cc1nn(C)c(N)c1-c1ccccc1 | 25.4% |
| O=C(N1CCCCCC1)n1c(Cc2ccccc2)nc2ccccc21 | -30.5% |
| COc1ccc([N+](=O)[O-])cc1NC(=O)C(C)Sc1nc(C)c(C)c(C)n1 (stereo not shown) | -44.4% |
| Cc1cc(-c2ccccc2)cc(-c2ccccc2)[n+]1CCc1ccccc1.[O-][Cl+3]([O-])([O-])[O-] | -76.5% |
| CCOc1ccc(Nc2nc(NCCN3CCOCC3)nc(OC)n2)cc1 | -63.8% |
| Cc1nn(C)c(C(=O)N/N=C/c2ccccn2)c1[N+](=O)[O-] | 21.3% |
| Cc1[nH]c(-c2ccc(F)cc2)cc1C(=O)N1CCN(c2cccc(Cl)c2)CC1 | -12% |
| O=C1CCCC(O)=C1C(C#Cc1ccccc1)C1=C(O)CCCC1=O | -17.9% |
| CN(Cc1ccccc1)Cc1nc2c(c(=O)n(C)c(=O)n2C)n1Cc1ccc(F)cc1 | -55.6% |
| O=C(NC1CCCCCC1)C1CCN(S(=O)(=O)c2cnc[nH]2)CC1 | 8.78% |
| CC(=O)c1ccc(NS(=O)(=O)c2ccc3c(c2)N(C)CCO3)cc1 | 11.6% |
| Cc1cc(N2CCN(C)CC2)nc2ccc(NC(=S)N3CCCCCC3)cc12 | -67.2% |
| COc1cc2c(cc1OC)CN(C(=S)Nc1ccccc1)CC2 | -7.19% |
| OC(COc1ccc(OCc2ccccc2)cc1)CN1CCOCC1 (stereo not shown) | -17% |
| Brc1ccc(-c2cnc(-c3cccs3)o2)cc1 | -3% |
| Cl.O=C(c1ccc(F)cc1)C(CN1CCOCC1)c1ccccc1 (stereo not shown) | -12.3% |
| CCOC(=O)C1CCCN(CC(O)COc2ccccc2C(C)=O)C1.Cl (stereo not shown) | -46.2% |
| CCOC(=O)C1CCN(Cc2cc(=O)oc3cc(C)ccc23)CC1 | -47.8% |
| CCCOc1ccc(C(C)=O)cc1CSc1nc(O)cc(=O)[nH]1 | 14.4% |
| Cc1ccc[n+](CC(=O)Nc2cccc(Cl)c2)c1.[Cl-] | 18.4% |
| CCN(CC)CCC(c1ccc2c(c1)OCO2)c1c(OC)cc(OC)c2c(-c3ccccc3)cc(=O)oc12 (stereo not shown) | -65.4% |
